In PubChem BioAssay AID1159580 (chemical genetic matrix, 2015):
Several values for one entry are separate records, joined by “and”; a condition that tells them apart may be missing. Identical values can stand only once. Out of some 5,500 compounds screened, about 2,000 (36%) were called active. About 18% were inconclusive and are not listed. Rule as the data show it: active = normalized growth mostly below about 0.91 (no sharp cut-off); inconclusive = no clear call, values can overlap the other calls; inactive = mostly above about 0.92. Some of the results follow.

Test: chemical genetic growth profiling, strain panel (AID 1159580);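 also: tested at 20 µM; growth read once vehicle control cultures reached saturation at 30 °C; 1 = growth at the plate median or of vehicle wells; lower values mean less growth of the strain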
Conditions: S. cerevisiae deletion strains, growth OD

Measured: normalized growth

Nc1ccn(C2O[C@H](CO)[C@@H](O)[C@H]2O)c(=O)n1 (some centres undefined)
inactive: locus YAL021C, strain ccr4, stronger effect = lower value 0.985 | locus YAL026C, strain drs2, stronger effect = lower value 0.983 | locus YAL030W, strain snc1, stronger effect = lower value 0.982 | locus YBL061C, strain skt5, stronger effect = lower value 0.996 | locus YBR009C, strain hhf1, stronger effect = lower value 0.997 | locus YBR021W, strain FUR4, stronger effect = lower value 1.02 | locus YBR023C, strain chs3, stronger effect = lower value 1 | locus YBR171W, strain sec66, stronger effect = lower value 0.991 | locus YBR229C, strain ROT2, stronger effect = lower value 0.997 | locus YBR231C, strain swc5, stronger effect = lower value 0.987 | locus YBR279W, strain paf1, stronger effect = lower value 0.995 | locus YCL011C, strain gbp2, stronger effect = lower value 0.991 | locus YCL016C, strain dcc1, stronger effect = lower value 1 | locus YCL029C, strain bik1, stronger effect = lower value 1.01 | locus YCL061C, strain MRC1, stronger effect = lower value 0.992 | locus YCL069W, strain vba3, stronger effect = lower value 0.992 | locus YCR088W, strain abp1, stronger effect = lower value 0.985 | locus YDL005C, strain med2, stronger effect = lower value 0.983 | locus YDL035C, strain GPR1, stronger effect = lower value 1.01 | locus YDL040C, strain nat1, stronger effect = lower value 0.987 | locus YDL074C, strain BRE1, stronger effect = lower value 1.03 | locus YDL101C, strain DUN1, stronger effect = lower value 1.02 | locus YDL185W, strain tfp1, stronger effect = lower value 1.03 | locus YDL192W, strain arf1, stronger effect = lower value 1.01 | locus YDR001C, strain nth1, stronger effect = lower value 0.977 | locus YDR069C, strain doa4, stronger effect = lower value 0.992 | locus YDR101C, strain arx1, stronger effect = lower value 1.03 | locus YDR137W, strain rgp1, stronger effect = lower value 0.982 | locus YDR150W, strain NUM1, stronger effect = lower value 0.962 | locus YDR159W, strain sac3, stronger effect = lower value 0.982 | locus YDR162C, strain NBP2, stronger effect = lower value 1 | locus YDR195W, strain ref2 0.974 | locus YDR297W, strain sur2, stronger effect = lower value 0.982 | locus YDR318W, strain mcm21, stronger effect = lower value 0.998 | locus YDR334W, strain swr1, stronger effect = lower value 0.981 | locus YDR335W, strain msn5, stronger effect = lower value 0.982 | locus YDR388W, stronger effect = lower value 1 | locus YDR392W, strain spt3, stronger effect = lower value 0.995 | locus YDR502C, strain sam2, stronger effect = lower value 1.01 | locus YEL003W, strain gim4, stronger effect = lower value 0.99 | locus YEL037C, strain rad23, stronger effect = lower value 0.991 | locus YEL061C, strain CIN8 (second series), stronger effect = lower value 0.983 | locus YEL061C, strain CIN8, stronger effect = lower value 1.01 | locus YER015W, strain faa2, stronger effect = lower value 1.01 | locus YER016W, strain bim1, stronger effect = lower value 0.987 | locus YER110C, stronger effect = lower value 1.01 | locus YER111C, strain swi4, stronger effect = lower value 0.982 | locus YER155C, strain BEM2 (second series), stronger effect = lower value 0.975 | locus YER155C, strain BEM2, stronger effect = lower value 1 | locus YER167W, strain BCK2, stronger effect = lower value 0.987 | locus YFR010W, strain ubp6, stronger effect = lower value 0.972 | locus YGL078C, strain dbp3, stronger effect = lower value 1.01 | locus YGL086W, strain mad1, stronger effect = lower value 1.03 | locus YGL167C, strain pmr1, stronger effect = lower value 0.997 | locus YGL173C, strain kem1, stronger effect = lower value 0.995 | locus YGL227W, strain vid30, stronger effect = lower value 0.993 | locus YGL240W, strain doc1, stronger effect = lower value 1.01 | locus YGL248W, strain PDE1, stronger effect = lower value 0.991 | locus YGL253W, strain hxk2, stronger effect = lower value 0.996 | locus YGR078C, strain PAC10, stronger effect = lower value 1.02 | locus YGR135W, strain pre9, stronger effect = lower value 1 | locus YGR252W, strain gcn5, stronger effect = lower value 0.993 | locus YHR013C, strain ard1, stronger effect = lower value 1.01 | locus YHR027C, strain rpn1, stronger effect = lower value 0.989 | locus YHR030C, strain SLT2, stronger effect = lower value 1.01 and 1 | locus YHR079C, strain IRE1 (second series), stronger effect = lower value 1 | locus YHR079C, strain IRE1, stronger effect = lower value 0.995 | locus YHR094C, strain hxt1, stronger effect = lower value 1.01 | locus YHR129C, strain ARP1, stronger effect = lower value 1.01 | locus YHR142W, strain chs7, stronger effect = lower value 0.999 | locus YHR200W, strain rpn10, stronger effect = lower value 1.02 | locus YIL066C, strain RNR3, stronger effect = lower value 0.995 | locus YIL073C, strain SPO22, stronger effect = lower value 1.02 | locus YIL125W, strain kgd1, stronger effect = lower value 1.01 | locus YIR030C, strain dcg1, stronger effect = lower value 1.01 | locus YJL092W, strain hpr5, stronger effect = lower value 0.988 | locus YJL095W, strain BCK1 (second series), stronger effect = lower value 0.995 | locus YJL095W, strain BCK1, stronger effect = lower value 1.06 and 1 | locus YJL115W, strain asf1, stronger effect = lower value 0.975 | locus YJL129C, strain trk1, stronger effect = lower value 0.995 | locus YJL134W, strain LCB3, stronger effect = lower value 0.999 | locus YJL154C, strain vps35, stronger effect = lower value 0.978 | locus YJL164C, strain tpk1, stronger effect = lower value 1 | locus YJL166W, strain qcr8, stronger effect = lower value 0.999 | locus YJL168C, strain set2, stronger effect = lower value 0.999 | locus YJL187C, strain SWE1 (second series), stronger effect = lower value 1.04 | locus YJL187C, strain SWE1, stronger effect = lower value 0.987 | locus YJR043C, strain POL32, stronger effect = lower value 1 | locus YJR066W, strain TOR1, stronger effect = lower value 0.909
